Laboratory results as given in PubChem BioAssay (Tox21).
Results filed as inconclusive are left out. Entries that show only a call come without a potency. Unmarked numbers belong to inactive results. The source made the active and inactive calls. Unless noted, calls follow the shape of the dose curve; as a rule, active = well fitted curve in the direction sought with a large enough effect in the repeat runs; inconclusive = weak or mixed curves; inactive = no such curve, though single readings can be large; an effect the other way counts as inactive or inconclusive.

Assays:
[1] = qHTS assay to identify aromatase inhibitors - cell viability counter screen (AID 743084);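 also: cells stimulated with testosterone during compound exposure; nearly all actives have a fitted effect of over 55% in size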
[2] = biological target: Aryl hydrocarbon receptor (Homo sapiens) (UniProt P35869); test: qHTS assay to identify small molecule that activate the aryl hydrocarbon receptor (AhR) signaling pathway (AID 743085); also: nearly all actives have a fitted effect of over 15% in size; also: potency is read from the fitted curve at half-maximal effect;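 as to activation: HG2L7.5c1 human HepG2 liver cells with stably integrated DRE-driven firefly reporter; series mostly up to about 70 µM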
Summary of the method: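 HepG2 cells stably carrying a 20-DRE firefly luciferase reporter (HG2L7.5c1) treated with compound for 24 hr at 37C. Luciferase read by ONE-Glo luminescence, with CellTiter-Fluor viability read first.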

[3] = qHTS assay to identify small molecule that activate the aryl hydrocarbon receptor (AhR) signaling pathway - cell viability counter screen (AID 743086);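 also: HepG2 liver cells carrying the AhR DRE luciferase reporter; series mostly up to about 70 µM; nearly all actives have a fitted effect of over 45% in size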
Summary of the method: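 HepG2-AhR-luc (HG2L7.5c1) cells, 4000/well, treated 24 h at 37 C with compound; viability measured as CellTiter-Fluor fluorescence after 30 min in the same wells as the luciferase read.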

[4] = biological target: Peroxisome proliferator-activated receptor gamma (Homo sapiens) (UniProt P37231); test: qHTS assay to identify small molecule agonists of the peroxisome proliferator-activated receptor gamma (PPARg) signaling pathway (AID 743094; active = well fitted activation curve with a large enough effect in the signal ratio in the repeat runs, not every such curve was filed as active; the % refers to the signal ratio)
Summary of the method: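 GeneBLAzer PPARg UAS-bla HEK293H cells carrying a stably integrated beta-lactamase reporter were pre-incubated 5 h at 37C, then exposed to compounds in DMSO for 17 h at 37C; LiveBLAzer B/G FRET substrate was added for 1 h at room temperature and fluorescence read.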

[5] = biological target: Peroxisome proliferator-activated receptor gamma (Homo sapiens) (UniProt P37231); test: qHTS assay to identify small molecule antagonists of the peroxisome proliferator-activated receptor gamma (PPARg) signaling pathway (AID 743191; calls by dose curve; also: series mostly up to about 63 µM; nearly all actives have a fitted effect of over 30% in size)
Summary of the method: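 GeneBLAzer PPARg UAS-bla HEK293H cells, 5 h post-plating, exposed to compounds 17 h at 37C. LiveBLAzer B/G FRET substrate added for 1 h at room temperature; beta-lactamase reporter read by fluorescence intensity.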

[6] = qHTS assay to identify small molecule antagonists of the peroxisome proliferator-activated receptor gamma (PPARg) signaling pathway - cell viability counter screen (AID 743194); also: nearly all actives have a fitted effect of over 55% in size
Summary of the method: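 Cytotoxicity counter screen in PPARg-bla HEK293H cells, same wells as reporter assay. Compounds plus 50 nM rosiglitazone (final) for 17 h at 37 C, then viability read by CellTiter-Glo luminescence.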

[7] = qHTS assay for small molecule agonists of the antioxidant response element (ARE) signaling pathway - cell viability counter screen (AID 743203; calls by dose curve; also: nearly all actives have a fitted effect of over 55% in size)
Summary of the method: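 CellSensor ARE-bla HepG2 cells, 2,000 per well, rested 5 hrs at 37C/5% CO2, then exposed to compound in DMSO for 16 hrs; viability read as CellTiter-Glo luminescence after 30 min at room temperature, in the reporter wells.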

[8] = qHTS assay for small molecule activators of the heat shock response signaling pathway - cell viability counter screen (AID 743209); also: nearly all actives have a fitted effect of over 50% in size
Summary of the method: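 CellSensor HSE-bla HeLa cells, plated overnight at 37 C/5% CO2, were exposed to compounds in DMSO for 5 h at 37 C. Viability was then read in the same wells by CellTiter-Glo luminescence after 30 min at room temperature.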

[9] = qHTS assay for small molecule activators of the heat shock response signaling pathway (AID 743210; active = well fitted activation curve with a large enough effect in the signal ratio in the repeat runs, with a control signal flat, not every such curve was filed as active; the % refers to the signal ratio; also: series mostly up to about 63 µM)
Summary of the method: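 HSE-bla HeLa cells (beta-lactamase reporter under heat shock response elements), plated overnight, then exposed to compounds 5 h at 37 C; LiveBLAzer B/G FRET substrate added, 2.5 h at room temperature, fluorescence intensity read.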

[10] = qHTS assay to identify small molecule agonists of the peroxisome proliferator-activated receptor delta (PPARd) signaling pathway - cell viability counter screen (AID 743211); also: nearly all actives have a fitted effect of over 55% in size
Summary of the method: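 PPARd-bla HEK293H cells (3000/well) were pre-incubated 5 h at 37 C, then exposed to compound for 17 h at 37 C. After 2 h with LiveBLAzer substrate, CellTiter-Glo was added to the same wells; luminescence read after 30 min at room temperature.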

[11] = qHTS assay to identify small molecule antagonists of the peroxisome proliferator-activated receptor delta (PPARd) signaling pathway - cell viability counter screen (AID 743213); also: nearly all actives have a fitted effect of over 50% in size
Summary of the method: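 HEK293H PPARd UAS-bla cells, 5 h pre-incubation, compound + L165041 300 nM final, 17 h 37 C; B/G FRET substrate 2 h RT; then CellTiter-Glo 30 min RT, luminescence.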

[12] = biological target: Peroxisome proliferator-activated receptor delta (Homo sapiens) (UniProt Q03181); test: qHTS assay to identify small molecule antagonists of the peroxisome proliferator-activated receptor delta (PPARd) signaling pathway (AID 743215; active = well fitted inhibition curve with a large enough effect in the signal ratio in the repeat runs, not every such curve was filed as active; the % refers to the signal ratio;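 also: cells stimulated with agonist L165041 at 300 nM final during compound exposure; series mostly up to about 62 µM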)
Summary of the method: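 PPARd UAS-bla HEK293H cells were pre-incubated 5 h at 37 C, then given test compounds in DMSO plus agonist L165041 (300 nM final). After 17 h at 37 C, beta-lactamase FRET substrate was added; fluorescence read after 2 h at room temperature.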

[13] = qHTS assay to identify small molecule agonists of the farnesoid-X-receptor (FXR) signaling pathway - cell viability counter screen (AID 743218); also: nearly all actives have a fitted effect of over 45% in size
Summary of the method: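 FXR-UAS-bla HEK 293T cells, plated 5 h at 37 C, were exposed to compounds for 16 h at 37 C. CellTiter-Glo was then added to the same wells as the bla readout; luminescence read after 30 min at room temperature.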

[14] = qHTS assay to identify small molecule antagonists of the farnesoid-X-receptor (FXR) signaling pathway - cell viability counter screen (AID 743221; active = well fitted cell-killing curve with a large enough effect in the repeat runs, not every such curve was filed as active; also: nearly all actives have a fitted effect of over 50% in size)
Summary of the method: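 GeneBLAzer FXR-UAS-bla HEK 293T cells, compound plus chenodeoxycholic acid (50 uM final), 16 h at 37 C. CellTiter-Glo added to the same wells after the beta-lactamase read; luminescence read after 30 min at room temperature as viability.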

[15] = qHTS assay for small molecule agonists of the antioxidant response element (ARE) signaling pathway (AID 743202; active = well fitted activation curve with a large enough effect in the signal ratio in the repeat runs, not every such curve was filed as active; the % refers to the signal ratio)
Summary of the method: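 ARE-bla HepG2 cells (beta-lactamase reporter under the antioxidant response element), plated 5 hours, then exposed to compounds 16 hours at 37 C. LiveBLAzer B/G FRET substrate added for 2 hours at room temperature; fluorescence intensity read.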

[16] = biological target: Peroxisome proliferator-activated receptor delta (Homo sapiens) (UniProt Q03181); test: qHTS assay to identify small molecule agonists of the peroxisome proliferator-activated receptor delta (PPARd) signaling pathway (AID 743212; calls by dose curve)
Summary of the method: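 GeneBLAzer UAS-bla HEK293H cells carrying a PPARδ construct were exposed to compounds at 37 °C. Beta-lactamase activity was read by FRET fluorescence after 2 h at room temperature with LiveBLAzer B/G substrate.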

[17] = biological target: Vitamin D3 receptor (Homo sapiens) (UniProt P11473); test: qHTS assay to identify small molecule agonists of the vitamin D receptor (VDR) signaling pathway (AID 743222; calls by dose curve)
Summary of the method: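 VDR-bla cells were plated 4 h at 37C/5% CO2, then exposed to compounds in DMSO for 16 h. After LiveBLAzer B/G FRET substrate addition and 2 h at room temperature, beta-lactamase reporter fluorescence was read.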

[18] = biological target: Vitamin D3 receptor (Homo sapiens) (UniProt P11473); test: qHTS assay to identify small molecule antagonists of the vitamin D receptor (VDR) signaling pathway (AID 743223; active = well fitted inhibition curve with a large enough effect in the signal ratio in the repeat runs, not every such curve was filed as active; the % refers to the signal ratio)
Summary of the method: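 VDR-bla cells were treated with compound plus 3 nM final 1alpha,25-dihydroxyvitamin D3 for 16 h at 37C. Beta-lactamase reporter read by B/G FRET substrate fluorescence after 2 h at room temperature. qHTS format.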

Aryl hydrocarbon receptor (Homo sapiens), sequence (P35869 whole entry, looked up): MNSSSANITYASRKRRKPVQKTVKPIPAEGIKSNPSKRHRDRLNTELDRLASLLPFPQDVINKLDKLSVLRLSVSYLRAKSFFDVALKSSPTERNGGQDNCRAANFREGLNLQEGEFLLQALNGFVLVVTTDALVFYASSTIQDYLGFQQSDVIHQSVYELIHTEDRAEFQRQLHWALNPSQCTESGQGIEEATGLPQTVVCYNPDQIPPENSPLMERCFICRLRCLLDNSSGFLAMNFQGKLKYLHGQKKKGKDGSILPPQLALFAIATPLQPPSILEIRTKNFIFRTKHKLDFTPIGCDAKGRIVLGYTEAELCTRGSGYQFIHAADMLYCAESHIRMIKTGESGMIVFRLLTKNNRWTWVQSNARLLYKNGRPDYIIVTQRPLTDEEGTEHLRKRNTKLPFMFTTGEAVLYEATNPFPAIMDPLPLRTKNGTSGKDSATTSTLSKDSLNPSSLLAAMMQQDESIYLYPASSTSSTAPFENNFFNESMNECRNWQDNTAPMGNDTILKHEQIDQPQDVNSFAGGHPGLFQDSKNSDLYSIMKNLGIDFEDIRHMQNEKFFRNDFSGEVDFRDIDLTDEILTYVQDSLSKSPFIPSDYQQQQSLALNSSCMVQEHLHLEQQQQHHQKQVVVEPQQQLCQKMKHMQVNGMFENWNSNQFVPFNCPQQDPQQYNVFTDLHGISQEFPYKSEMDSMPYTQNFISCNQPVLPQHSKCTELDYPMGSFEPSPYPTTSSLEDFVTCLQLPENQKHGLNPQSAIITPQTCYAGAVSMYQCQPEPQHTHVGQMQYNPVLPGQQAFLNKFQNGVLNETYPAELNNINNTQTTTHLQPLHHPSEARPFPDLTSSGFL
Vitamin D3 receptor (Homo sapiens), sequence (P11473 whole entry, looked up): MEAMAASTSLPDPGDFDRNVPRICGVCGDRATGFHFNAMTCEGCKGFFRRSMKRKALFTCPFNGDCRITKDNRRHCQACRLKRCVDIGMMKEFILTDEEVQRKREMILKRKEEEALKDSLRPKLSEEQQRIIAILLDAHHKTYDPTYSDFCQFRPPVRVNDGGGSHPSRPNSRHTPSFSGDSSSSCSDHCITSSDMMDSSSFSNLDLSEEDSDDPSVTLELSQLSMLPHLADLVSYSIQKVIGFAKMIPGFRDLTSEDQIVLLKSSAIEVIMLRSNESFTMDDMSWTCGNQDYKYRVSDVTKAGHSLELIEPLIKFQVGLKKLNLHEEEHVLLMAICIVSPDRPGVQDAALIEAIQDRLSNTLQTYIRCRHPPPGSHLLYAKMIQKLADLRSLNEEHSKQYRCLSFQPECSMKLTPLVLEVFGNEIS
Peroxisome proliferator-activated receptor gamma (Homo sapiens), sequence (P37231 whole entry, looked up): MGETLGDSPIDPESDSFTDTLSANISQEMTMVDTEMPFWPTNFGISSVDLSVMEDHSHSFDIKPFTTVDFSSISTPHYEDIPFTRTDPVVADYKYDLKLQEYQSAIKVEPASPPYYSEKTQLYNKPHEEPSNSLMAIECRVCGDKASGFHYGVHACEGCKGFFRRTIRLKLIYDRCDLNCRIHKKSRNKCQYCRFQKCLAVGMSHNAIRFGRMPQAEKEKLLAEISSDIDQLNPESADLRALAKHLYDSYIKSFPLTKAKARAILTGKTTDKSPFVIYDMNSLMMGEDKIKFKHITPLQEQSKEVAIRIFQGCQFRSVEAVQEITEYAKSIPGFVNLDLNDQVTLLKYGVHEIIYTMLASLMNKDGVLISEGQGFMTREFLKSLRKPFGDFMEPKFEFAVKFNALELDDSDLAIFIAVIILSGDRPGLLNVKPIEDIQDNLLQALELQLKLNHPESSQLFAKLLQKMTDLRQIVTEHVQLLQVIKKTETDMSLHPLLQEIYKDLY
Peroxisome proliferator-activated receptor delta (Homo sapiens), sequence (Q03181 whole entry, looked up): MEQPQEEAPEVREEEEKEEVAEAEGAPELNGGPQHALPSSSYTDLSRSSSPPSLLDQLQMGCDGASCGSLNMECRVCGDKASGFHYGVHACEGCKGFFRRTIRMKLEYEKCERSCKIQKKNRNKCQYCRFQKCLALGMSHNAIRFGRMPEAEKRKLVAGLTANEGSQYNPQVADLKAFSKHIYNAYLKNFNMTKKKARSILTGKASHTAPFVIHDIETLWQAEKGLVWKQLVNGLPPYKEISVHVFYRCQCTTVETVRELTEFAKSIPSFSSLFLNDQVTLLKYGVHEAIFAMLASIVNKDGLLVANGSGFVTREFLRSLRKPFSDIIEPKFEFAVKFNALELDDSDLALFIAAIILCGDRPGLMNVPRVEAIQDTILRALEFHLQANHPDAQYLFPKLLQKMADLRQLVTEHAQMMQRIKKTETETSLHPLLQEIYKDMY

| SMILES | Potency [1] | Potency [2] | Potency [3] | Potency [4] | Potency [5] | Potency [6] | Potency [7] | outcome [8] | outcome [9] | Potency [10] | Potency [11] | outcome [12] | Potency [13] | Potency [14] | Potency [15] | Potency [16] | outcome [17] | outcome [18] |
| --- | --- | --- | --- | --- | --- | --- | --- | --- | --- | --- | --- | --- | --- | --- | --- | --- | --- | --- |
| O=[N+]([O-])c1ccc(Cl)cc1Cl | inactive | inactive | inactive | inactive | inactive | inactive | inactive | inactive | inactive | inactive | inactive | inactive | inactive | inactive | – | – | – | – |
| C=C[Si]1(C)O[Si](C)(C=C)O[Si](C)(C=C)O[Si](C)(C=C)O1 (centres undefined) | inactive | inactive | inactive | inactive | inactive | inactive | inactive | – | – | inactive | – | – | – | inactive | inactive | inactive | inactive | inactive |
| O=Cc1ccc([N+](=O)[O-])cc1 | inactive | inactive | inactive | inactive | inactive | inactive | inactive | inactive | inactive | inactive | inactive | inactive | inactive | inactive | inactive | inactive | inactive | inactive |
| COc1ccc(C(=O)c2ccc(C)cc2)c(O)c1 | inactive | 9.44 µM (active) | inactive | inactive | inactive | inactive | inactive | inactive | inactive | inactive | – | inactive | – | inactive | – | inactive | – | inactive |
